# Results published in PMC7862700, “An all-to-all approach to the identification of sequence-specific readers for epigenetic DNA modifications on cytosine”.
# Assays:
# Test in all cases: DAPPL (digital affinity profiling via proximity ligation, sequencing); 10 mM Tris-HCl pH 7.5, 50 mM NaCl, 1 mM DTT, 4% glycerol, room temperature, 30 min; GST-TFs on glutathione beads, 16-mer random dsDNA library, 0.1% formaldehyde crosslink after washing; high values mean tight binding
# Conditions in all cases: protein: recombinant; tags: N-terminal GST; dsDNA, one strand shown
# [1] = target: T1, FLI1 (Homo sapiens, UniProt Q01543 1-452)
# T1 sequence: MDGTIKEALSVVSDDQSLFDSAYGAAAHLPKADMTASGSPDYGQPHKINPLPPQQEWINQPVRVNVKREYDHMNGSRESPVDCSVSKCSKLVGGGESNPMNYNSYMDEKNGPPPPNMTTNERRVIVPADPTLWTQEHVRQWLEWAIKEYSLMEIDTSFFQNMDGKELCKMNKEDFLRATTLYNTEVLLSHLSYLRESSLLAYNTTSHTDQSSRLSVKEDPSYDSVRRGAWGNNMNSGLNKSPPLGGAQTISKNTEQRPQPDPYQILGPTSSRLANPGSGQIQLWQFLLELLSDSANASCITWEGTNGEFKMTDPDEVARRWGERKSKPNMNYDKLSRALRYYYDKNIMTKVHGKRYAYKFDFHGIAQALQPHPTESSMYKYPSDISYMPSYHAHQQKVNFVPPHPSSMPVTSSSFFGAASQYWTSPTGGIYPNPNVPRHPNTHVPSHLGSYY
# Procedure, shortened: (§1)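 Sequencing on an Illumina NextSeq500 followed washing, crosslinking with 0.1% formaldehyde, proximity ligation (BsaI/T4 ligase, 1 h, 37 °C) and PCR amplification of pools that had been incubated for 30 min at room temperature with 200 nmole of a random double-stranded 16-mer DNA library in Tris/NaCl/DTT/glycerol buffer. Each pool held DNA-barcoded human transcription factors, expressed in yeast as GST fusions and captured on glutathione beads, plus a tag-only sample. Binding signal is a hexamer's read frequency for a factor divided by its frequency in the tag-only sample.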
# [2] = target: T2, ELK1 (Homo sapiens, UniProt P19419 1-428)
# T2 sequence: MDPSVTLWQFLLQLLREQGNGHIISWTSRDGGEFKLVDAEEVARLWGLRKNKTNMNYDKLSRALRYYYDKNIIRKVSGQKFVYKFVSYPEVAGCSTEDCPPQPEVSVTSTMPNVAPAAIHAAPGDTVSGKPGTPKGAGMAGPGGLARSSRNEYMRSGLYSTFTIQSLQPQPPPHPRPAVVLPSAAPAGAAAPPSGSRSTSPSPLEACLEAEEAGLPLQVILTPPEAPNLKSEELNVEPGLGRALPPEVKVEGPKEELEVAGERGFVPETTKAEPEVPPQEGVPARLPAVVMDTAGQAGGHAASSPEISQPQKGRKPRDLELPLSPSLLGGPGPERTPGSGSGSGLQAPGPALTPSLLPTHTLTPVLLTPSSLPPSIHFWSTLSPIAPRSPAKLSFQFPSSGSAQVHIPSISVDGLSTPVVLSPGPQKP
# Procedure, shortened: as §1
# [3] = target: T3, GABPA (Homo sapiens, UniProt Q06546 1-454)
# T3 sequence: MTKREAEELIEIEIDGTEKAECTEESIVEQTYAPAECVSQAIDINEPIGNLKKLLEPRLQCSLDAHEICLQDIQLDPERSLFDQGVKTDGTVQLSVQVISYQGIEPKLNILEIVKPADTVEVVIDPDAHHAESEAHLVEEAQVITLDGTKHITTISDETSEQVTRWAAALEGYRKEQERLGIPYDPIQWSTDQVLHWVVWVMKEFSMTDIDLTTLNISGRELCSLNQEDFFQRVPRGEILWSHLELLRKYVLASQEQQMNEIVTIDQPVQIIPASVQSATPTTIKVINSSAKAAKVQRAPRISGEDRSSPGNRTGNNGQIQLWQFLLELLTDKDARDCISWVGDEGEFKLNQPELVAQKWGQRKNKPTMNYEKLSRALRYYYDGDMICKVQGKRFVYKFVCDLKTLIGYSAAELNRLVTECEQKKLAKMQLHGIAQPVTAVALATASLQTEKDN
# Procedure, shortened: as §1
# [4] = target: T4, ERG (Homo sapiens, UniProt P11308 1-479)
# T4 sequence: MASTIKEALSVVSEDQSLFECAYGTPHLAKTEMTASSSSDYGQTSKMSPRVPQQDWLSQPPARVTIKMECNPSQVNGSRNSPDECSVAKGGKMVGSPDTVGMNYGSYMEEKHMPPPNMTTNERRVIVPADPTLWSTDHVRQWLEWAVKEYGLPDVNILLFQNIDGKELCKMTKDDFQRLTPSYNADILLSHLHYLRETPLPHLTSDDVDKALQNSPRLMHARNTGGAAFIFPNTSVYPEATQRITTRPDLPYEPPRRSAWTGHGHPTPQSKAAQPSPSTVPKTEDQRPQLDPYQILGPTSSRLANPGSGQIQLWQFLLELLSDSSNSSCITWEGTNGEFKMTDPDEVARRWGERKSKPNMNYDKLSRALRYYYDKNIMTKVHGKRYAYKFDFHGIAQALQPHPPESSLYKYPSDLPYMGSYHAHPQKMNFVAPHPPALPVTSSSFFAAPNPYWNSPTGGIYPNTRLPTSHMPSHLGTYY
# Procedure, shortened: as §1
# [5] = target: ELF1 (Homo sapiens, UniProt P32519 1-619)
# Procedure, shortened: as §1
# [6] = target: T5, EHF (Homo sapiens, UniProt Q9NZC4 1-300)
# T5 sequence: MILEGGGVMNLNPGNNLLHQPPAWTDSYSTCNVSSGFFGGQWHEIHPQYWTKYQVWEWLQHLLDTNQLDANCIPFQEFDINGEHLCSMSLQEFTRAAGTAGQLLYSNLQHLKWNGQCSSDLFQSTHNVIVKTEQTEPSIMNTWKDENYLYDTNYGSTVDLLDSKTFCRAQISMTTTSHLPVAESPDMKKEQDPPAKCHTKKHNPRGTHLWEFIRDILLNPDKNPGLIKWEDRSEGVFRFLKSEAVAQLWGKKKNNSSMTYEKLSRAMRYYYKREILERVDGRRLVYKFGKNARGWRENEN
# Procedure, shortened: as §1
# [7] = target: SPI1 (Homo sapiens, UniProt P17947 1-270)
# Procedure, shortened: as §1
# [8] = target: SPIB (Homo sapiens, UniProt Q01892 1-262)
# Procedure, shortened: as §1
# [9] = target: T6, ELK3 (Homo sapiens, UniProt P41970 1-407)
# T6 sequence: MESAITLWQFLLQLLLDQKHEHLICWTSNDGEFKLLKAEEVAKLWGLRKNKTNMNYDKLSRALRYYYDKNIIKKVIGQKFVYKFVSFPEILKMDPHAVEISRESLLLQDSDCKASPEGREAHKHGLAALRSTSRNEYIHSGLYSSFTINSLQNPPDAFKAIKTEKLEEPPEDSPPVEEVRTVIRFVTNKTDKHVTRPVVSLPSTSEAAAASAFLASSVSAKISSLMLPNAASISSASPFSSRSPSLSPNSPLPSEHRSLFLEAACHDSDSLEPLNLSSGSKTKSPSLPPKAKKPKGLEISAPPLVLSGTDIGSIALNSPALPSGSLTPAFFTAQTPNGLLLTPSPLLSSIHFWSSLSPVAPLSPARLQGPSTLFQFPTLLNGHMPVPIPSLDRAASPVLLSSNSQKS
# Procedure, shortened: as §1
# [10] = target: T7, FEV (Homo sapiens, UniProt Q99581 1-238)
# T7 sequence: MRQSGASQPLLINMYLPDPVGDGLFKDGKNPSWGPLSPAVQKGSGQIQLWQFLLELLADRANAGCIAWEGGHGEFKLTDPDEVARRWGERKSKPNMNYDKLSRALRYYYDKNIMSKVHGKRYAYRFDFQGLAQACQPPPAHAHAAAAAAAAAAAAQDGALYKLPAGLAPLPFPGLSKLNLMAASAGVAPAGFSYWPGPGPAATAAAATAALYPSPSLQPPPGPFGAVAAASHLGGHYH
# Procedure, shortened: as §1
# [11] = target: ETV5 (Homo sapiens, UniProt P41161 1-510)
# Procedure, shortened: as §1
# [12] = target: ELF4 (Homo sapiens, UniProt Q99607 1-663)
# Procedure, shortened: as §1
# [13] = target: ETV1 (Homo sapiens, UniProt P50549 1-477)
# Procedure, shortened: as §1
# [14] = target: T8, ERF (Homo sapiens, UniProt P50548 1-548)
# T8 sequence: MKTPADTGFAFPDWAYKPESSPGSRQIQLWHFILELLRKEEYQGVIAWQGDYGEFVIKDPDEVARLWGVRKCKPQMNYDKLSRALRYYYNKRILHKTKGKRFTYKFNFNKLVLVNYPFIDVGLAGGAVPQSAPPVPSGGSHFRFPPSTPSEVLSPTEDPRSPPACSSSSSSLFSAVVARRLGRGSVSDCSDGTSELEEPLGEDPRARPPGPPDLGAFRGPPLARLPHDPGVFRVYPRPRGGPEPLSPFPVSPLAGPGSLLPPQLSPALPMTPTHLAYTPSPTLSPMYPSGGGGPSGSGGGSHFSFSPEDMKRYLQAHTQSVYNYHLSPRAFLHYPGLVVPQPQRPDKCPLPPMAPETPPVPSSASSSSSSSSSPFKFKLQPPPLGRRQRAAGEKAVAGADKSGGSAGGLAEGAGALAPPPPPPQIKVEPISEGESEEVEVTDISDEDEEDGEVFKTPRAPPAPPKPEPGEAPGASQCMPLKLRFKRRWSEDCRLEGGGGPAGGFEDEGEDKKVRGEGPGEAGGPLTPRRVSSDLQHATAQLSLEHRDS
# Procedure, shortened: as §1
# [15] = target: T9, ETV3L (Homo sapiens, UniProt Q6ZN32 1-361)
# T9 sequence: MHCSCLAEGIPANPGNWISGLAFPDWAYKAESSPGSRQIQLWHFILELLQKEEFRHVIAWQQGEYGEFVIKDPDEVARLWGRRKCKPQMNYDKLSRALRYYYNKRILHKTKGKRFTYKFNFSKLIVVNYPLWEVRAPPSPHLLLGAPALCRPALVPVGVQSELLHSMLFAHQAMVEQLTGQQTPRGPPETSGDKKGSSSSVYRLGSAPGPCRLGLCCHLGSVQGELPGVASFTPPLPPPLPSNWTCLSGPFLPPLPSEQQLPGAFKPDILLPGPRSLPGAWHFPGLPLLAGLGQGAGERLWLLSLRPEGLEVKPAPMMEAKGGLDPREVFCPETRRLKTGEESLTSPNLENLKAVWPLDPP
# Procedure, shortened: as §1
# [16] = target: T10, ETS2 (Homo sapiens, UniProt P15036 1-469)
# T10 sequence: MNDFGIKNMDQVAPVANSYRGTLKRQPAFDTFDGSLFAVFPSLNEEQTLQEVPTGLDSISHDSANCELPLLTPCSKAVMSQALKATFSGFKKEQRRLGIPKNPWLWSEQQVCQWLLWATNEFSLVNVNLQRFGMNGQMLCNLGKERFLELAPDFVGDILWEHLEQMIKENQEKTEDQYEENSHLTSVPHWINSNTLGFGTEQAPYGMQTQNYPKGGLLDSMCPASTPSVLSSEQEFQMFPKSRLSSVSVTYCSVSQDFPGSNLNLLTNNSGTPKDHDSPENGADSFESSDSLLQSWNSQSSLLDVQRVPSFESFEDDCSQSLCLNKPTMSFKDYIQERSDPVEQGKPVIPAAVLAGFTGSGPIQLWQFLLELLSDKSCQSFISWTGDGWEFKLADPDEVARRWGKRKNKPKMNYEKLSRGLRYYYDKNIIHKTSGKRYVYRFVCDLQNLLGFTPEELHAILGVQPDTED
# Procedure, shortened: as §1
# [17] = target: T11, SPDEF (Homo sapiens, UniProt O95238 1-335)
# T11 sequence: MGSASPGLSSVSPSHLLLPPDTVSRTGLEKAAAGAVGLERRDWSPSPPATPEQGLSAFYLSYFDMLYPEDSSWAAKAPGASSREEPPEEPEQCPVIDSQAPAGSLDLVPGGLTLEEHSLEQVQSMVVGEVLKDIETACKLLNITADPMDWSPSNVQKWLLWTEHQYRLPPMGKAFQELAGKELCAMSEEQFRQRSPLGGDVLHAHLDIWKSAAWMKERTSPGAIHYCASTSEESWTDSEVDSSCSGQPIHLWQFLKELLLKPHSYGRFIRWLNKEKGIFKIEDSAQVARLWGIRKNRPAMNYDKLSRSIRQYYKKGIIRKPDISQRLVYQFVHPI
# Procedure, shortened: as §1
# [18] = target: T12, ETV3 (Homo sapiens, UniProt P41162-2 1-143)
# T12 sequence: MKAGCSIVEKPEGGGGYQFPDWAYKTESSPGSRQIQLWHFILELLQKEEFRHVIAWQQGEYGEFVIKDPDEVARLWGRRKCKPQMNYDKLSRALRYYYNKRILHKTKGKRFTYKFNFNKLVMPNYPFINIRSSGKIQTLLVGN
# Procedure, shortened: as §1
# [19] = target: ETV6 (Homo sapiens, UniProt P41212 1-452)
# Procedure, shortened: as §1
# ETV5, sequence (P41161 whole entry): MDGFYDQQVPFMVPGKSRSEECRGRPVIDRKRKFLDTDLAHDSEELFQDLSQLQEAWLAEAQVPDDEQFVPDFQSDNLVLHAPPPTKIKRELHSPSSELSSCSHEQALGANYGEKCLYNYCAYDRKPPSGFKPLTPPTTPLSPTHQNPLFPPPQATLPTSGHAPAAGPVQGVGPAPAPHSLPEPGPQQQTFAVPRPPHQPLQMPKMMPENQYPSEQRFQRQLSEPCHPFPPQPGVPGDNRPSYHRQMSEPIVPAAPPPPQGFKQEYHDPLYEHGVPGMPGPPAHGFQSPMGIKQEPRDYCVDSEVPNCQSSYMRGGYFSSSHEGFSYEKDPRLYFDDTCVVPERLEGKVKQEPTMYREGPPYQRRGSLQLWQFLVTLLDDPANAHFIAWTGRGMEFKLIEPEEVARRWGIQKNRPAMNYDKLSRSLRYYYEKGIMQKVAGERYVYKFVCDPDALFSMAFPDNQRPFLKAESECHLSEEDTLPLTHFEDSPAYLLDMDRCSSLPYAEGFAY
# ETV1, sequence (P50549 whole entry): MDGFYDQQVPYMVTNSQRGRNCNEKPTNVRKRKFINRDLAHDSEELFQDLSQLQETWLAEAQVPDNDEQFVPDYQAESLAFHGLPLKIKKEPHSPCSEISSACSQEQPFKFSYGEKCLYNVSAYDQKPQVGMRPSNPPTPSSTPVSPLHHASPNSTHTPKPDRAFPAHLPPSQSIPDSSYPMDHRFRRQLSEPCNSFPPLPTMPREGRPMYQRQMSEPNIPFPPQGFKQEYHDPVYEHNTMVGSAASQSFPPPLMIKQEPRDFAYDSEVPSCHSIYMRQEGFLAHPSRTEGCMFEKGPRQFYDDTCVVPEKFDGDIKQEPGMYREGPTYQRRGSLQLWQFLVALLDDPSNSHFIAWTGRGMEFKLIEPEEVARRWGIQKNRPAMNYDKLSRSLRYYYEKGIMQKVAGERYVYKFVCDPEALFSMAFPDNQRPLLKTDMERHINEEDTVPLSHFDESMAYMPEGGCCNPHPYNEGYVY
# ETV6, sequence (P41212 whole entry): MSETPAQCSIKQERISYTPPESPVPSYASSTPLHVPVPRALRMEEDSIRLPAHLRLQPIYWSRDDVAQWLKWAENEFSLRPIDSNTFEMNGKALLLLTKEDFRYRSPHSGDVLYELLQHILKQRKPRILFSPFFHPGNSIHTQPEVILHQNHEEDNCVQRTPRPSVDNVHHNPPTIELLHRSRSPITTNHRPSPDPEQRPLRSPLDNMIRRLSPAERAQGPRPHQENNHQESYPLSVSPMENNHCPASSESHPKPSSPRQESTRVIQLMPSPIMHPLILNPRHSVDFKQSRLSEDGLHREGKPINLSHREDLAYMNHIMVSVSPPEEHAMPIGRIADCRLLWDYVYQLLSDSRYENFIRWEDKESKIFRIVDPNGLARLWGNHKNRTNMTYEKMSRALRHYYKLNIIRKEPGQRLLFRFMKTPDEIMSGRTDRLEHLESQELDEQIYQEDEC
# ELF1, sequence (P32519 whole entry): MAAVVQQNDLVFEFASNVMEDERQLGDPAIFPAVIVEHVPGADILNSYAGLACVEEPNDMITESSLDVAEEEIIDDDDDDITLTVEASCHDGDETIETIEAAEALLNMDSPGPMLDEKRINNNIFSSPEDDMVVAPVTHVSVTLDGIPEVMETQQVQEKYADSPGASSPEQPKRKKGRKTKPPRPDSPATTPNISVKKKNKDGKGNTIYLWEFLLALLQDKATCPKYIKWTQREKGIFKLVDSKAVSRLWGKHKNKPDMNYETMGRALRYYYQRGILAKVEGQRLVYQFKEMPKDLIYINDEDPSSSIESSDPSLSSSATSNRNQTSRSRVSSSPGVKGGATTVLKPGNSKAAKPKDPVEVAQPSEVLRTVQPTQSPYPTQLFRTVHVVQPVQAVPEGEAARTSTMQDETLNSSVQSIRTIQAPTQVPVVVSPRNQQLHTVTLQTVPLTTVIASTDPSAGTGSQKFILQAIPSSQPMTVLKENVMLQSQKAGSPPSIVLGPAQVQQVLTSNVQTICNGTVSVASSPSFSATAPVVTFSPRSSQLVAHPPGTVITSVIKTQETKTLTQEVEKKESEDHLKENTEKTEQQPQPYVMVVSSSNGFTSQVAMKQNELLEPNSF
# SPIB, sequence (Q01892 whole entry): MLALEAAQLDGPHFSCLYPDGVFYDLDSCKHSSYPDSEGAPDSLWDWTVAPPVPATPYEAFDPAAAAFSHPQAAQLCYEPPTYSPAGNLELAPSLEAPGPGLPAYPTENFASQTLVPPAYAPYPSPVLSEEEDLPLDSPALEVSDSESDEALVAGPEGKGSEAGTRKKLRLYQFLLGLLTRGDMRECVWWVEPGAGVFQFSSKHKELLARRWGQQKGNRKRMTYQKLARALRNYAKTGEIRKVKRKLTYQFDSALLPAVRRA
# ELF4, sequence (Q99607 whole entry): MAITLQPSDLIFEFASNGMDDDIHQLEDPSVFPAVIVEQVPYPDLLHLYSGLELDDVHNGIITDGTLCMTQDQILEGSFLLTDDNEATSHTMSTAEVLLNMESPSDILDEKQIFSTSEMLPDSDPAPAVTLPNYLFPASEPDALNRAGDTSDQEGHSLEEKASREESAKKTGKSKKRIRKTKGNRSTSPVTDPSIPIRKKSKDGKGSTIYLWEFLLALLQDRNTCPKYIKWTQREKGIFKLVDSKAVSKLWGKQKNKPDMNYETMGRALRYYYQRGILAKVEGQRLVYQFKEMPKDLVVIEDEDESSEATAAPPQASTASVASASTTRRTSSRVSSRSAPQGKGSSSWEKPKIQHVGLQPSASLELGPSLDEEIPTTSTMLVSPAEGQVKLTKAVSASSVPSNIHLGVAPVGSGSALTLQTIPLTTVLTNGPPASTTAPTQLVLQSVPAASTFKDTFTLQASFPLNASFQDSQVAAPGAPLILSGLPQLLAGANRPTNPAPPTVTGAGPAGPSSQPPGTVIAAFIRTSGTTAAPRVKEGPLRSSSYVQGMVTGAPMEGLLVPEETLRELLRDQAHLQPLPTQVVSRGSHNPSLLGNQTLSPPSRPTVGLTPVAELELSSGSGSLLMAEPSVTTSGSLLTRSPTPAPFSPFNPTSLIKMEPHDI
sequence,measurement,setting,value
GCTATC,binding signal,[1],"1.07 fold enrichment (6-mer frequency, TF over GST control)"
same,binding signal,[2],"1.07 fold enrichment (6-mer frequency, TF over GST control)"
same,binding signal,[3],"1.1 fold enrichment (6-mer frequency, TF over GST control)"
same,binding signal,[4],"1.13 fold enrichment (6-mer frequency, TF over GST control)"
same,binding signal,[5],"1.14 fold enrichment (6-mer frequency, TF over GST control)"
same,binding signal,[6],"1.14 fold enrichment (6-mer frequency, TF over GST control)"
same,binding signal,[7],"1.12 fold enrichment (6-mer frequency, TF over GST control)"
same,binding signal,[8],"1.1 fold enrichment (6-mer frequency, TF over GST control)"
same,binding signal,[9],"1.12 fold enrichment (6-mer frequency, TF over GST control)"
same,binding signal,[10],"1.08 fold enrichment (6-mer frequency, TF over GST control)"
same,binding signal,[11],"1.09 fold enrichment (6-mer frequency, TF over GST control)"
same,binding signal,[12],"1.14 fold enrichment (6-mer frequency, TF over GST control)"
same,binding signal,[13],"1.09 fold enrichment (6-mer frequency, TF over GST control)"
same,binding signal,[14],"1.13 fold enrichment (6-mer frequency, TF over GST control)"
same,binding signal,[15],"1.07 fold enrichment (6-mer frequency, TF over GST control)"
same,binding signal,[16],"1.01 fold enrichment (6-mer frequency, TF over GST control)"
same,binding signal,[17],"1.11 fold enrichment (6-mer frequency, TF over GST control)"
same,binding signal,[18],"1.03 fold enrichment (6-mer frequency, TF over GST control)"
same,binding signal,[19],"1.06 fold enrichment (6-mer frequency, TF over GST control)"
